# High-throughput results deposited in PubChem by National Center for Advancing Translational Sciences (NCATS).
# Pf Dd2 inh: blocks in vitro growth of P. falciparum Dd2. P. falciparum Dd2 growth, SYBR Green, 72 h. Potency, µM (top dose mostly 28.9 µM), hits mostly inhibitors. 120,000 compounds, 4.3% hits. AID 1347417; active = well fitted inhibition curve with a large enough effect; also: nearly all actives have a fitted effect of over 65% in size
#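 Readout: SYBR Green fluorescence, 485 nm excitation, 535 nm emission, after ~16 h lysis at 37C. Before that, Dd2-infected red cells (2.5% hematocrit) grew 72 h with compound, 29 uM top final concentration.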
# A number is an active result; 0 = inactive; ! = a repeat was not active; [ ] = another dose, or the depositor's remark. The sample as a whole holds a higher share of hits than the screen did.
SMILES,Pf Dd2 inh
CC(=O)c1cccc(-n2c(=O)c3c4c(sc3n(Cc3cccc(C)c3)c2=O)CN(C(C)=O)CC4)c1,0
CCNC(=O)CC1=C2CCCCC2N(C)C1=O (stereo unspecified),0
COc1cccc(CNC(=O)CN2CCCN(Cc3ccccc3)S2(=O)=O)c1,0
COc1ccc(C2Cn3nnc(C(=O)N4CCN(C(=O)c5cccc(F)c5)CC4)c3CO2)cc1 (stereo unspecified),0
CN(C)c1ccc(CN2CC[C@H](c3nc4ccc(C(F)(F)F)cc4[nH]3)C2)cc1,5.62µM
CCCNC(=O)N1CCCC2(CCC(=O)N(CCc3cnc[nH]3)C2)C1 (stereo unspecified),0
CN1CCN([C@H]2[C@@H]3OC[C@@H](O3)[C@@H](NC(=O)Nc3cccc(C(F)(F)F)c3)[C@@H]2O)CC1,0
Cc1noc([C@@H]2CN(C(=O)NCc3ccccc3)C[C@H]2C(N)=O)n1,0
Cc1ccc(-n2nc3n(c2=O)CCN(C(=O)c2ccccc2F)C3)cc1,0
CC(C)(C)c1ccc(C(=O)Nc2ccc(C(O)[C@H]3COCC(=O)N3)cc2)cc1 (stereo partly specified),10µM
CCCn1nccc1C(=O)N1CCCC(CCc2cccc(C(F)(F)F)c2)C1 (stereo unspecified),0
COc1ccc(CC(=O)NC2CCCc3c2[nH]c2ccccc32)cc1OC (stereo unspecified),0
C[S+](=O)([O-])N1CC2(CCCCN2Cc2ccccn2)Cc2ccccc21 (stereo unspecified),8.91µM
CCCNC(=O)C1COC2(CCN(C(=O)c3cccc(F)c3)CC2)N1C(=O)c1cccc(OC)c1 (stereo unspecified),0
O[C@@H]1C[C@@H](c2nc(-c3ccc4c(c3)OCO4)no2)N(Cc2ccccc2)C1,0
COCCNC(=O)CCCN1C(=O)COc2ccc(C(=O)COc3cc(C)ccc3F)cc21,0
CCc1nc2c(c(-c3ccc(Cl)cc3)n1)CN(Cc1cccc3ccccc13)CC2,0
Cc1ccc(CN2CCc3nc(N4CCN(c5ccccc5F)CC4)ncc3C2)cc1C,0
Cn1cccc1CN1CCn2c(nn(-c3ccc(Cl)cc3)c2=O)C1,0
Cc1ccc(C)c(CSc2nc(-c3ccccc3F)nc3c2Cc2c(CO)cnc(C)c2O3)c1,8.91µM
O=C(Cn1nc2c(cc1=O)CCCC2)N1CCN(c2ccc(C(F)(F)F)cn2)CC1,0
Cc1ccc2nc(C3CCN(Cc4cccc(Cl)c4)CC3)[nH]c(=O)c2c1,0
COC(=O)N1CCC2(C1)C(=O)N(CCc1ccccc1)c1ccccc12 (stereo unspecified),13µM!
O=C(NCc1ccncc1)C1CN(Cc2ccc(Br)cc2)CC12CCOCC2 (stereo unspecified),0
COc1cccc(-c2cc3c(=O)n(CCNC(=O)c4ccc(OC)c(F)c4)ccn3n2)c1,0
SMILES,Pf Dd2 inh
COc1c(F)cc([C@@H]2C[C@H](NC(C)=O)C[C@H](C(C)C)O2)cc1Cl,0
COc1ccc(CCN2Cc3cc(NC(=O)c4ccc(OC)cc4)ccc3OC(C)C2=O)cc1 (stereo unspecified),0
O=C(COc1cccc(-c2nnc3n2CCCC3)c1)NCc1ccc(F)cc1,0
COc1ccc2[nH]c(C[C@@H]3C[C@@H](C(C)C)[C@H](CNC(=O)c4cccnc4)C=C3C)nc2n1,11µM
C=CCNC(=O)N1CCCC1C(=O)Nc1cccc(-n2cccn2)c1 (stereo unspecified),0
Cc1ccc(C(=O)/C=C/c2cn(CC(O)CN3CCCCCC3)c3ccccc23)cc1 (stereo unspecified),13µM
Cc1ccc(-c2noc([C@@H]3C[C@@H](O)CN3Cc3cccnc3)n2)cc1F,0
CC(=O)N1Cc2ccccc2OC2(CCN(C(=O)NC(C)C)CC2)C1,0
CCn1ncc(CN2CCCC23CCN(c2ccc(C(F)(F)F)cn2)CC3)c1C,10µM
COc1ccc(S(=O)(=O)N2CCC3(CC2)CC(CC(=O)NC2CC2)CCO3)cc1 (stereo unspecified),6.31µM
CN1CC2CN(C(=O)c3cccs3)CC(C1)O2,0
CC(C)CNC(=O)Nc1cccc(-c2ccc(N3CCC(C)CC3)nn2)c1,0
O=C([C@@H]1C[C@H](F)CN1S(=O)(=O)c1ccc(F)cc1)N1CCCCC1,0
O=C(NCCC1CCN(C(=O)Nc2ccc(F)cc2)CC1)C1CCCC1,0
COc1cccc(-c2cc(C(=O)N3CCC(Cn4cccn4)CC3)[nH]n2)c1,0
CC(=O)N1CCN(C(=O)c2c(C)oc3c2CN(Cc2ccc(F)cc2)CC3)CC1,0
OCc1ccc(-c2nc(C3CCOC3)nn2C2CCCCC2)cc1 (stereo unspecified),0
COc1ccccc1-c1[nH]nc2ncc(C(=O)N(C)c3ccccc3)nc12,0
Cc1ccc(CCNC(=O)c2cc3c(-c4ccccc4F)nn(C)c3s2)cc1,0
CCN(CC)S(=O)(=O)c1ccc2c(c1)N(CC(=O)Nc1ccc(F)cc1)C(=O)CO2,0
COc1ccc(NC(=O)c2ccc3c(c2)N(Cc2cccc(Cl)c2)C(=O)c2ccccc2S3(=O)=O)cc1Cl,7.94µM
CCOc1ccc(C(=O)N2CCCN(c3cc(-c4ccc(Cl)cc4)[nH]n3)CC2)cc1OCC,5.01µM
COC1CCC12CCN(Cc1scnc1C)CC2 (stereo unspecified),0
